Here are results for 3 molecules from PubChem BioAssay (EPA / NIEHS).

Settings in all cases: mRNA level, 48 h; actives raise or lower the signal
Read-out in experiment [1]: Paternally Expressed 10 (PEG10), PEG10 (gene 23089)
The experiment can be described thus: LTEA_HepaRG_PEG10: Life Technologies and Expression Analysis (LTEA) Assay for Paternally Expressed 10 (PEG10) using HepaRG (AID 2283520). The procedure, abridged:
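Differentiated HepaRG cells, plated 48 h then switched to serum-free induction medium, were exposed in duplicate for 48 h to eight half-log concentrations topping at 100 uM in 0.5% DMSO. PEG10 mRNA was quantified by TaqMan qRT-PCR, normalised to ACTB, GAPDH and POLR2A.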

Read-out in experiment [2]: Nuclear factor NF-kappa-B p105 subunit (Homo sapiens) (UniProt P19838)
Nature of the experiment: LTEA_HepaRG_NFKB1: Life Technologies and Expression Analysis (LTEA) Assay for Nuclear Factor Kappa B Subunit 1 (NFKB1) using HepaRG (AID 2283521). An outline of the steps:
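Differentiated human HepaRG cells were exposed for 48 h in serum-free induction medium to eight concentrations (top 100 uM, half-log steps, 0.5% DMSO), in duplicate. NFKB1 mRNA was measured by TaqMan qRT-PCR, normalized to ACTB/GAPDH/POLR2A, and fitted bidirectionally against DMSO.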

Read-out in experiment [3]: Protein phosphatase 2A (PPP2R4), PTPA (gene 5524)
Nature of the experiment: LTEA_HepaRG_PPP2R4: Life Technologies and Expression Analysis (LTEA) Assay for Protein phosphatase 2A (PPP2R4) using HepaRG (AID 2283522). The procedure, abridged: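 Differentiated HepaRG cells in serum-free induction medium were exposed in duplicate for 48 h to eight concentrations, top 100 uM with half-log dilutions, in 0.5% DMSO. PPP2R4 mRNA was quantified by TaqMan qRT-PCR, normalized to ACTB, GAPDH and POLR2A.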

Read-out in experiment [4]: Phosphatase and tensin (PTEN), PTEN (gene 5728)
The experiment can be described thus: LTEA_HepaRG_PTEN: Life Technologies and Expression Analysis (LTEA) Assay for Phosphatase and tensin (PTEN) using HepaRG (AID 2283523). The procedure, abridged: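 Differentiated human HepaRG cells, plated 48 h then switched to serum-free induction medium, were exposed in duplicate for 48 h to eight half-log concentrations up to 100 uM in 0.5% DMSO. PTEN mRNA measured by TaqMan qRT-PCR, normalized to ACTB/GAPDH/POLR2A, bidirectional fit versus DMSO.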

Read-out in experiment [5]: solute carrier (SLC22A1), SLC22A1 (gene 6580)
The experiment can be described thus: LTEA_HepaRG_SLC22A1: Life Technologies and Expression Analysis (LTEA) Assay for solute carrier (SLC22A1) using HepaRG (AID 2283524). An outline of the steps:
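Human HepaRG cells were plated 48 h, switched to serum-free induction medium, then exposed in duplicate for 48 h to 8-point half-log series from 100 uM in 0.5% DMSO. SLC22A1 mRNA measured by qRT-PCR, normalized to ACTB/GAPDH/POLR2A, fitted bidirectionally versus DMSO.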

Read-out in experiment [6]: Nuclear factor erythroid 2-related factor 2 (Homo sapiens) (UniProt Q16236)
The experiment can be described thus: LTEA_HepaRG_NFE2L2: Life Technologies and Expression Analysis (LTEA) Assay for Nuclear factor erythroid 2-related factor 2 (NFE2L2) Transcription Factor using HepaRG (AID 2283527).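 Also: TaqMan qRT-PCR transcript level normalised to ACTB GAPDH and POLR2A housekeeping genes.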 An outline of the steps: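 Differentiated human HepaRG cells in serum-free induction medium were exposed for 48 h to eight concentrations (top 100 uM, half-log dilutions, 0.5% DMSO), in duplicate. NFE2L2 mRNA was quantified by TaqMan qRT-PCR, normalized to ACTB, GAPDH and POLR2A, with bidirectional fitting versus DMSO.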

Read-out in experiment [7]: succinate dehydrogenase complex iron sulfur subunit B (SDHB), SDHB (gene 6390)
Nature of the experiment: LTEA_HepaRG_SDHB: Life Technologies and Expression Analysis (LTEA) Assay for succinate dehydrogenase complex iron sulfur subunit B (SDHB) using HepaRG (AID 2283528). An outline of the steps: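 HepaRG, 48 h exposure, 8-pt half-log series from 100 uM in 0.5% DMSO, duplicates. Readout: SDHB mRNA by Fluidigm qRT-PCR vs housekeeping genes; bidirectional fit relative to DMSO.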

Read-out in experiment [8]: solute carrier (SLCO1B1), SLCO1B1 (gene 10599)
Nature of the experiment: LTEA_HepaRG_SLCO1B1: Life Technologies and Expression Analysis (LTEA) Assay for solute carrier (SLCO1B1) using HepaRG (AID 2283530). The procedure, abridged: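 SLCO1B1 transcript levels were quantified by TaqMan qRT-PCR using three housekeeping genes for normalization. This followed 48 h chemical exposure (100 uM top, half-log, 8 points, 0.5% DMSO) of HepaRG liver cells, with gain or loss fitted relative to DMSO.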

Read-out in experiment [9]: sulfotransferase 2A1 (SULT2A1), SULT2A1 (gene 6822)
Nature of the experiment: LTEA_HepaRG_SULT2A1: Life Technologies and Expression Analysis (LTEA) Assay for sulfotransferase 2A1 (SULT2A1) using HepaRG (AID 2283531). The procedure, abridged:
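Expression change of SULT2A1, by qRT-PCR with three housekeeping-gene normalization, was scored bidirectionally versus DMSO. Cells: differentiated HepaRG, dosed in duplicate for 48 h across 8 points, highest 100 µM, half-log dilution, 0.5% DMSO.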

Read-out in experiment [10]: Transforming Growth Factor (TGFA), TGFA (gene 7039)
The experiment can be described thus: LTEA_HepaRG_TGFA: Life Technologies and Expression Analysis (LTEA) Assay for Transforming Growth Factor (TGFA) using HepaRG (AID 2283532). The procedure, abridged:
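Differentiated human HepaRG cells, plated 48 h then switched to serum-free induction medium, were exposed in duplicate for 48 h to 8-point half-log series from 100 uM in 0.5% DMSO. TGFA mRNA measured by qRT-PCR, normalized to ACTB/GAPDH/POLR2A, bidirectional fit versus DMSO.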

Read-out in experiment [11]: Transforming Growth Factor (TGFB1), TGFB1 (gene 7040)
Nature of the experiment: LTEA_HepaRG_TGFB1: Life Technologies and Expression Analysis (LTEA) Assay for Transforming Growth Factor (TGFB1) Transporter using HepaRG (AID 2283533). An outline of the steps: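 TGFB1 transcript measured by qRT-PCR with normalisation to three housekeeping genes (ACTB, GAPDH, POLR2A); human HepaRG line treated in duplicate for 48 hr with an 8-point series topping at 100 uM, 0.5% DMSO vehicle, bidirectionally fitted.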

Read-out in the next experiment: TIMP1, TIMP1 (gene 7076)
The experiment can be described thus: LTEA_HepaRG_TIMP1: Life Technologies and Expression Analysis (LTEA) Assay for TIMP1 using HepaRG (AID 2283534).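 Also: TaqMan qRT-PCR signal normalized to ACTB GAPDH and POLR2A housekeeping genes.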 An outline of the steps:
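Bidirectional change in TIMP1 transcript versus 0.5% DMSO, measured by TaqMan qRT-PCR with three housekeeping genes for normalization. HepaRG human liver cells dosed 48 h in duplicate, top concentration 100 uM with half-log dilutions.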

Read-out in experiment [12]: Tumor necrosis factor receptor 1 (TNFRSF1A), TNFRSF1A (gene 7132)
Nature of the experiment: LTEA_HepaRG_TNFRSF1A: Life Technologies and Expression Analysis (LTEA) Assay for Tumor necrosis factor receptor 1 (TNFRSF1A) using HepaRG (AID 2283535). The procedure, abridged:
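mRNA measured by qRT-PCR (TaqMan, Fluidigm arrays) against ACTB/GAPDH/POLR2A housekeepers after 48 h chemical exposure of HepaRG cells. Top concentration 100 uM, half-log 8-point series, duplicates; vehicle 0.5% DMSO, both fit directions.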

Read-out in experiment [13]: Thyroid Hormone Responsive (THRSP), THRSP (gene 7069)
Nature of the experiment: LTEA_HepaRG_THRSP: Life Technologies and Expression Analysis (LTEA) Assay for Thyroid Hormone Responsive (THRSP) using HepaRG (AID 2283536). An outline of the steps: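 Differentiated human HepaRG cells were exposed in duplicate for 48 h in serum-free induction medium to eight concentrations (top 100 uM, half-log steps, 0.5% DMSO). Expression was quantified by TaqMan qRT-PCR, normalized to ACTB, GAPDH and POLR2A, with bidirectional fitting against DMSO.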

Read-out in experiment [14]: Cellular tumor antigen p53 (Homo sapiens) (UniProt P04637)
The experiment can be described thus: LTEA_HepaRG_TP53: Life Technologies and Expression Analysis (LTEA) Assay for Tumor Protein P53 (TP53) using HepaRG (AID 2283537). An outline of the steps: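 HepaRG, 48 h exposure, top 100 uM, half-log 8-point, 0.5% DMSO vehicle, duplicates. Read: TP53 mRNA by TaqMan qRT-PCR, normalised to ACTB/GAPDH/POLR2A; bidirectional fit vs DMSO.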

Read-out in experiment [15]: UDP glucuronosyltransferase (UGT1A1), UGT1A1 (gene 54658)
Nature of the experiment: LTEA_HepaRG_UGT1A1: Life Technologies and Expression Analysis (LTEA) Assay for UDP glucuronosyltransferase (UGT1A1) using HepaRG (AID 2283538). The procedure, abridged: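 Differentiated human HepaRG cells in serum-free induction medium were exposed in duplicate for 48 h to eight half-log concentrations up to 100 uM in 0.5% DMSO. UGT1A1 mRNA was quantified by TaqMan qRT-PCR, normalized to ACTB, GAPDH and POLR2A, and fitted bidirectionally against DMSO.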

Read-out in experiment [16]: UDP glucuronosyltransferase (UGT1A6), UGT1A6 (gene 54578)
The experiment can be described thus: LTEA_HepaRG_UGT1A6: Life Technologies and Expression Analysis (LTEA) Assay for UDP glucuronosyltransferase (UGT1A6) using HepaRG (AID 2283539). The procedure, abridged:
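Expression was quantified by TaqMan qRT-PCR on Fluidigm arrays with ACTB/GAPDH/POLR2A normalization and bidirectional fitting against 0.5% DMSO. HepaRG cells (~100,000/well) were treated in duplicate for 48 h at eight half-log concentrations up to 100 uM in serum-free induction medium.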

Read-out in experiment [17]: NAD(P)H dehydrogenase [quinone] 1 (NQO1), NQO1 (gene 1728)
The experiment can be described thus: LTEA_HepaRG_NQO1: Life Technologies and Expression Analysis (LTEA) Assay for NAD(P)H dehydrogenase [quinone] 1 (NQO1) using HepaRG (AID 2283526). The procedure, abridged: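 Differentiated HepaRG cells, plated 48 h and then switched to serum-free induction medium, were exposed in duplicate for 48 h to 8-point half-log concentrations up to 100 uM in 0.5% DMSO. mRNA measured by qRT-PCR, normalized to ACTB, GAPDH, POLR2A; bidirectional fit versus DMSO.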

Read-out in experiment [18]: Signal transducer and activator of transcription 3 (Homo sapiens) (UniProt P40763)
The experiment can be described thus: LTEA_HepaRG_STAT3: Life Technologies and Expression Analysis (LTEA) Assay for Signal transducer and activator of transcription (STAT3) using HepaRG (AID 2283529). An outline of the steps:
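Differentiated human HepaRG cells in serum-free induction medium were exposed in duplicate for 48 h to eight half-log concentrations up to 100 uM in 0.5% DMSO. STAT3 mRNA was quantified by TaqMan qRT-PCR, normalized to ACTB, GAPDH and POLR2A, and fitted bidirectionally against DMSO.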

Molecules are shown by their SMILES. Active and inactive are the calls of the source. The calls were made as follows: active = hit-call score of the fitted dose curve at least 0.9, where 1 is the maximum; inactive = score below 0.9.

Chain of Cellular tumor antigen p53 (Homo sapiens) (P04637 whole entry, looked up): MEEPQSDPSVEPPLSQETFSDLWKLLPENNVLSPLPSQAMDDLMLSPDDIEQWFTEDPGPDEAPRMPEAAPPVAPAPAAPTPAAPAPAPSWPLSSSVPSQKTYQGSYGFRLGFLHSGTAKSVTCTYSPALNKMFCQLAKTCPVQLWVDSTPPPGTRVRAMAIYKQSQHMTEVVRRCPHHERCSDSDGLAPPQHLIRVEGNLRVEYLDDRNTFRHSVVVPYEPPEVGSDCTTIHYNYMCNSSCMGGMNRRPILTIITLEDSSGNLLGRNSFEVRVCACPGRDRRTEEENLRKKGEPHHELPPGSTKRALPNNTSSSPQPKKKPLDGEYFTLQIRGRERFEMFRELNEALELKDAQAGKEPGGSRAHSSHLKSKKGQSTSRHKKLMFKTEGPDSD
Chain of Nuclear factor erythroid 2-related factor 2 (Homo sapiens) (Q16236 whole entry, looked up): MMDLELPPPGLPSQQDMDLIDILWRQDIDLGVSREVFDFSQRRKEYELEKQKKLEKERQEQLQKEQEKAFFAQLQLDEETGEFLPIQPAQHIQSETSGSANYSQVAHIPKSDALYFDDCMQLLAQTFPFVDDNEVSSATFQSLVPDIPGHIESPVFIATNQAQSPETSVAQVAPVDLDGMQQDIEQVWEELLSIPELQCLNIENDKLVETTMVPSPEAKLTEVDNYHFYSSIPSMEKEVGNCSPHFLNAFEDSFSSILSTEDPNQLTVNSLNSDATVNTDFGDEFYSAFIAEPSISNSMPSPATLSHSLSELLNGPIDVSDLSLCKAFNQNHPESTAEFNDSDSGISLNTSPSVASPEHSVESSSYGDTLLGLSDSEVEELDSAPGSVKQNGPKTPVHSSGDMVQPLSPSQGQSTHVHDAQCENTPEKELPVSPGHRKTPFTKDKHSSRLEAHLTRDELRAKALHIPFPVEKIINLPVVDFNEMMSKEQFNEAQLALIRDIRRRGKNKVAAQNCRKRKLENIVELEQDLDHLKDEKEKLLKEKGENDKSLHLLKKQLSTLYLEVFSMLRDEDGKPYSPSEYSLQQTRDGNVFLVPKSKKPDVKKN
Chain of Signal transducer and activator of transcription 3 (Homo sapiens) (P40763 whole entry, looked up): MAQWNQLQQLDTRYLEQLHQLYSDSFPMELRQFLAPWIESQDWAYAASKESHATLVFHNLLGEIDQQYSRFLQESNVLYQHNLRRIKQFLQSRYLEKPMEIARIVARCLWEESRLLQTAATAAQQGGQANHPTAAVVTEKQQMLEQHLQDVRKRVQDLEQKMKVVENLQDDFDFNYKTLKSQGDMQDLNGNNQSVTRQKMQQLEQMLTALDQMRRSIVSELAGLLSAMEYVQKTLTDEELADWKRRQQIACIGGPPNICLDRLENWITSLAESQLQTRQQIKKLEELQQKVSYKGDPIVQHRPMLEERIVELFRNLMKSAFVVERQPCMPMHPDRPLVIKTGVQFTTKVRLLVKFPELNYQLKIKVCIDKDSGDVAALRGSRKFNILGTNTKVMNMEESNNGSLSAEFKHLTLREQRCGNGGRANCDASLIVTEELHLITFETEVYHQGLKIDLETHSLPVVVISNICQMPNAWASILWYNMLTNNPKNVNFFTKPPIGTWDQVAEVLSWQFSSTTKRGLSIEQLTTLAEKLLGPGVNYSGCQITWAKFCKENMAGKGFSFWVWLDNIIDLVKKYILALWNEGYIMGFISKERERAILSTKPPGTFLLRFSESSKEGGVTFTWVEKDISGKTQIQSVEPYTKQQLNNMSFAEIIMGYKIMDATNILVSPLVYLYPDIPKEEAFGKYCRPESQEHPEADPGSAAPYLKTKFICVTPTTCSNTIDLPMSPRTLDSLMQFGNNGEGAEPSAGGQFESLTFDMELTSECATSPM
Chain of Nuclear factor NF-kappa-B p105 subunit (Homo sapiens) (P19838 whole entry, looked up): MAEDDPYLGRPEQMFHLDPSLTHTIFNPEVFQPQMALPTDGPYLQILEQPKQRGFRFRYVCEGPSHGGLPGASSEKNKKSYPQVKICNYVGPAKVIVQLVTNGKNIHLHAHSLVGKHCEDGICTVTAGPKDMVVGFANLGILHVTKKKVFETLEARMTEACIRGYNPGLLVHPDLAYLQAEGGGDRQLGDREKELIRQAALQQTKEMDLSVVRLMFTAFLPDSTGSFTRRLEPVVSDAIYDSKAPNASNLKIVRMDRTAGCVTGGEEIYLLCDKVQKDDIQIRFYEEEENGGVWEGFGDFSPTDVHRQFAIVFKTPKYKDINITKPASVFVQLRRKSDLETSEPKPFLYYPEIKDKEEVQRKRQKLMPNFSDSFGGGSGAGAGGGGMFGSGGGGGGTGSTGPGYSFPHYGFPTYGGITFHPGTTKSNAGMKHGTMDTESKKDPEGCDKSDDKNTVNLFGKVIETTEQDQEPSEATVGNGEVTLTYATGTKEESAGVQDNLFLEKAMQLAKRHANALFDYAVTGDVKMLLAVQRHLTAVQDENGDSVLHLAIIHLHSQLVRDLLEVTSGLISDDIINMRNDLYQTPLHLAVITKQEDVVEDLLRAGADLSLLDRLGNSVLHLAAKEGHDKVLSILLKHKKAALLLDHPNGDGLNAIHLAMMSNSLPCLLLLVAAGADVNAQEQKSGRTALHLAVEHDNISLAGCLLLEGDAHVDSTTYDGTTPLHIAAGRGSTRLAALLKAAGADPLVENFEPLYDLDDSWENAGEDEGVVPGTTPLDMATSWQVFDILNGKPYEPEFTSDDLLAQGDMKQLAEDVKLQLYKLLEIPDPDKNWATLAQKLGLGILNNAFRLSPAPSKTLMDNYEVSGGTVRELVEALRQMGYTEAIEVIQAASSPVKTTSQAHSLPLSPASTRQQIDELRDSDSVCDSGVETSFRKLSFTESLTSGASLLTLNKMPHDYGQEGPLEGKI

For `O=c1c(-c2ccc(O)cc2)coc2cc(O)cc(O)c12`, the result in experiment [1], in [2], in experiment [3], in experiment [4], in experiment [5] and in [6] was inactive. Further, the outcome in experiment [7] was “inactive”; in experiment [8], “inactive”; in [9], “inactive”; in experiment [10], “inactive”; in [11], “inactive”; in the experiment with TIMP1, TIMP1 (gene 7076), “inactive”. Also, the call in experiment [12], in [13], in experiment [14], in experiment [15] and in experiment [16] was inactive.
`CC1=CC(=O)/C(=C(/C)O)C(=O)O1`: the call in experiment [1], in [3], in experiment [4], in experiment [5], in [17] and in experiment [6] was inactive. In addition, the call in [7], in experiment [18], in experiment [8], in [9], in [10] and in experiment [11] was inactive. In addition, the outcome in the experiment with TIMP1, TIMP1 (gene 7076) was “inactive”; in experiment [12], “inactive”; in experiment [13], “inactive”; in [14], “inactive”; in experiment [15], “inactive”; in experiment [16] it was “inactive”.
Consider `OC12N=C(c3ccccc3)SC1Cc1cc(Cl)ccc12` (stereo not drawn), for which the AC50 is 11.8 µM (active) in experiment [1]; 40.5 µM (active) in experiment [5]; 0.925 µM (active) in experiment [18]; 32.9 µM (active) in experiment [8]; 14 µM (active) in experiment [9]; 16.2 µM (active) in experiment [13]. Moreover, the AC50 is 26 µM (active) in [14] and 2.54 µM (active) in experiment [15]. Besides, the molecule was classed as inactive in experiment [3], in [4], in experiment [17], in experiment [6], in [7] and in experiment [10]. The outcome in experiment [11] is “inactive”; in the experiment with TIMP1, TIMP1 (gene 7076) it was “inactive”; in [12], “inactive”; in experiment [16], “inactive”.

One may read the AC50 as the midpoint of the concentration-response curve, whichever way the signal moves.
